Assay results taken from the supplement of paper PMC8728848.
The sample as a whole holds a higher share of the strongest signals than the screen did.

How the values were obtained:
Assay in all cases: glycan array binding signal (z-score within array); higher = stronger binding
Conditions in all cases: glycan notation: IUPAC condensed, linker removed
[1] = biological target: Fuc(a1-2)Gal(b1-3)GalNAc(a1-3)[Fuc(a1-2)]Gal(b1-4)GlcNAc
Outline: (§1)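 The binding signal is a Z-score computed within each array. Data were drawn from 3228 arrays in the Consortium for Functional Glycomics database, restricted to those with a known protein sequence. Scores were averaged over arrays of the same protein sequence at different concentrations or buffers, and over linkers, and negative values can be taken as non-binding.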

[2] = biological target: Fuc(a1-2)Gal(b1-3)GlcNAc(b1-3)GalNAc
Outline: as §1

[3] = biological target: Fuc(a1-2)Gal(b1-3)GlcNAc(b1-3)[Neu5Ac(a2-6)Gal(b1-4)GlcNAc(b1-6)]Gal(b1-4)Glc
Outline: as §1

[4] = biological target: Fuc(a1-2)Gal(b1-3)[Fuc(a1-4)]GlcNAc
Outline: as §1

[5] = biological target: Fuc(a1-2)Gal(b1-4)GlcNAc(b1-2)Man(a1-3)[Fuc(a1-2)Gal(b1-4)GlcNAc(b1-2)Man(a1-6)]Man(b1-4)GlcNAc(b1-4)[Fuc(a1-6)]GlcNAc
Outline: as §1

[6] = biological target: Fuc(a1-2)Gal(b1-4)GlcNAc(b1-2)[Fuc(a1-2)Gal(b1-4)GlcNAc(b1-4)]Man(a1-3)[Fuc(a1-2)Gal(b1-4)GlcNAc(b1-2)Man(a1-6)]Man(b1-4)GlcNAc(b1-4)GlcNAc
Outline: as §1

[7] = biological target: Fuc(a1-2)Gal(b1-4)GlcNAc(b1-3)Gal(b1-4)GlcNAc(b1-2)Man(a1-3)[Fuc(a1-2)Gal(b1-4)GlcNAc(b1-3)Gal(b1-4)GlcNAc(b1-2)Man(a1-6)]Man(b1-4)GlcNAc(b1-4)GlcNAc
Outline: as §1

[8] = biological target: Fuc(a1-2)Gal(b1-4)GlcNAc6S
Outline: as §1

[9] = biological target: Fuc(a1-2)Gal(b1-4)[Fuc(a1-3)]GlcNAc(b1-3)Gal(b1-4)[Fuc(a1-3)]GlcNAc
Outline: as §1

[10] = biological target: Fuc(a1-2)Gal(b1-4)[Fuc(a1-3)]GlcNAc(b1-3)Gal(b1-4)[Fuc(a1-3)]GlcNAc(b1-3)Gal(b1-4)[Fuc(a1-3)]GlcNAc
Outline: as §1

[11] = biological target: Fuc(a1-2)[Gal(a1-3)]Gal
Outline: as §1

[12] = biological target: Fuc(a1-2)[Gal(a1-3)]Gal(b1-3)GlcNAc(b1-6)GalNAc
Outline: as §1

[13] = biological target: Fuc(a1-2)[Gal(a1-3)]Gal(b1-4)GlcNAc
Outline: as §1

[14] = biological target: Fuc(a1-2)[GalNAc(a1-3)]Gal(b1-3)GlcNAc(b1-6)GalNAc
Outline: as §1

[15] = biological target: Fuc(a1-2)[GalNAc(a1-3)]Gal(b1-4)GlcNAc(b1-3)Gal(b1-4)GlcNAc(b1-3)Gal(b1-4)GlcNAc
Outline: as §1

[16] = biological target: Fuc(a1-3)[Gal(b1-4)]GlcNAc(b1-3)Gal(b1-4)[Fuc(a1-3)]GlcNAc(b1-3)Gal(b1-4)[Fuc(a1-3)]GlcNAc
Outline: as §1

[17] = biological target: Fuc(a1-3)[GalNAc(b1-4)]GlcNAc
Outline: as §1

[18] = biological target: Gal(a1-3)Gal
Outline: as §1

[19] = biological target: Gal(a1-3)Gal(b1-3)[Fuc(a1-4)]GlcNAc(b1-2)Man(a1-3)[Gal(a1-3)Gal(b1-3)[Fuc(a1-4)]GlcNAc(b1-2)Man(a1-6)]Man(b1-4)GlcNAc(b1-4)GlcNAc
Outline: as §1

[20] = biological target: Gal(a1-4)Gal(b1-4)Glc
Outline: as §1

[21] = biological target: Gal(a1-4)Gal(b1-4)GlcNAc(b1-3)Gal(b1-4)Glc
Outline: as §1

[22] = biological target: Gal(b1-3)Gal(b1-4)GlcNAc
Outline: as §1

[23] = biological target: Gal(b1-3)GalNAc(a1-3)[Fuc(a1-2)]Gal(b1-4)Glc
Outline: as §1

[24] = biological target: Gal(b1-3)GlcNAc(b1-2)Man(a1-3)[Gal(b1-3)GlcNAc(b1-2)Man(a1-6)]Man(b1-4)GlcNAc(b1-4)[Fuc(a1-6)]GlcNAc
Outline: as §1

[25] = biological target: Gal(b1-3)GlcNAc(b1-2)Man(a1-3)[GlcNAc(b1-4)][Gal(b1-3)GlcNAc(b1-2)Man(a1-6)]Man(b1-4)GlcNAc(b1-4)GlcNAc
Outline: as §1

[26] = biological target: Gal(b1-4)GlcNAc(b1-2)Man
Outline: as §1

[27] = biological target: Gal(b1-4)GlcNAc(b1-2)Man(a1-3)[GlcNAc(b1-2)Man(a1-6)]Man(b1-4)GlcNAc(b1-4)GlcNAc
Outline: as §1

[28] = biological target: Gal(b1-4)GlcNAc(b1-3)Gal(b1-3)GalNAc
Outline: as §1

[29] = biological target: Gal3S6S(b1-4)GlcNAc
Outline: as §1

[30] = biological target: GalNAc(b1-4)GlcNAc(b1-3)GalNAc(b1-4)GlcNAc
Outline: as §1

B1: LecB PA14 (Pseudomonas aeruginosa) (protein)
chain: MATQGVFTLPANTQFGVTAFANSAGTQTVNVQVNNETVATFTGQSTNNAIIGSKVLNSGGGGKVQILVSVNGRSSDLVSAQVILANELNFALVGSEDSTDNDYNDAVVVINWPLG
glycan array binding signal (z-score) [1]: 0.586
glycan array binding signal (z-score) [2]: 0.422
glycan array binding signal (z-score) [3]: 0.308
glycan array binding signal (z-score) [4]: 2.93
glycan array binding signal (z-score) [5]: 2.75
glycan array binding signal (z-score) [6]: 4.68
glycan array binding signal (z-score) [7]: 7.45
glycan array binding signal (z-score) [8]: -0.469
glycan array binding signal (z-score) [9]: 10.2
glycan array binding signal (z-score) [10]: 7.29
glycan array binding signal (z-score) [11]: -0.002
glycan array binding signal (z-score) [12]: -0.543
glycan array binding signal (z-score) [13]: -0.7
glycan array binding signal (z-score) [14]: -0.191
glycan array binding signal (z-score) [15]: -0.182
glycan array binding signal (z-score) [16]: 4.17
glycan array binding signal (z-score) [17]: 5.42
glycan array binding signal (z-score) [18]: -0.72
glycan array binding signal (z-score) [19]: 2.54
glycan array binding signal (z-score) [20]: -0.633
glycan array binding signal (z-score) [21]: 0.061
glycan array binding signal (z-score) [22]: -0.517
glycan array binding signal (z-score) [23]: -0.227
glycan array binding signal (z-score) [24]: 0.647
glycan array binding signal (z-score) [25]: 0.447
glycan array binding signal (z-score) [26]: -0.837
glycan array binding signal (z-score) [27]: 0.016
glycan array binding signal (z-score) [28]: -0.179
glycan array binding signal (z-score) [29]: -0.745
glycan array binding signal (z-score) [30]: -0.272
